# Hit rate of the full screen: of about 53,000 compounds, about 900 (1.7%) showed an effect of 50% or more. Shown is part of a subset that was picked to be rich in strong results.
# Tested on: Mycobacterium tuberculosis
# Test: Cornell - Phenotypic assay to identify agents that inhibit growth of Mycobacterium tuberculosis
# Format: functional
# Set-up: scale not given: direction of the effect not stated beside the values
# Settings: 10 mM as filed; unlikely as a test dose
row,Structure (SMILES),Percent Effect [%]
1,Fc1ccccc1CN1CCC[C@H](Cn2nnc(-c3cccs3)n2)C1,35.5
2,Cn1ccc2c(NC(=O)Cn3ncc4c(c3=O)CCCC4)cccc21,50.09
3,Nc1nc2nc(C3CCN(C(=O)c4cscn4)C3)ccc2s1 (configuration not stated),-97.96
4,CNC(=O)Cn1ccc2ccc(NC(=O)C(C)C)cc21,6.028
5,CCn1cc2c(n1)CN(Cc1ccc(C)o1)CC2COCC1CC1.O=C(O)C(F)(F)F (configuration not stated),32.3
6,O=C(NCC(F)(F)F)c1coc(COc2cccc(F)c2)n1,71.66
7,O=C(c1cn(-c2ccccc2C(F)(F)F)nn1)N1CCSCC1,17.85
8,Cc1ccc(S(=O)(=O)NC(=O)c2c(C)noc2C(C)C)cc1C,26.09
9,CC(=O)N1CCC(c2noc(C3CCC(=O)N3)n2)CC1 (configuration not stated),5.586
10,c1csc(N2CCN(c3ncnc4sccc34)CC2)n1,8.465
11,Cc1ncc(S(=O)(=O)Nc2ccnn2C2CCCCC2)[nH]1,106.2
12,CCCn1cc(-c2ccnc(NC3CCc4ccccc4C3)n2)c(C)n1 (configuration not stated),8.734
13,CC(N)Cc1ccccc1Sc1ccc(O)cc1.CC(N)Cc1ccccc1Sc1ccc(O)cc1.O=C(O)C(=O)O (configuration not stated),102.6
14,O=C(CCN1CCCO1)N1CC[C@@H](c2ccc3ccccc3c2)[C@H](O)C1,5.243
15,Cc1cn([C@H]2CCNC[C@]2(C)O)c(=O)[nH]c1=O,34.03
16,Cc1nn(C)c2nc(-c3ccccn3)nc(NCCC3CCCN3C)c12 (configuration not stated),-44.58
17,Cn1cc(-c2csc(N3CCCCCC3)n2)cn1,18.17
18,CCn1cc(NC(=O)CN2CCC(Oc3ccccc3C)CC2)c(C)n1,45.29
19,Cn1nccc1-c1cncc(C2CCCN(S(C)(=O)=O)C2)n1 (configuration not stated),20.84
20,Cc1ccccc1OCCN1CCn2c(C)nnc2C1,-10.78
21,Fc1cc(Oc2ccc(C(F)(F)F)cn2)cc(F)c1CN1CCCC1,17.52
22,COc1c(C)cnc(CN2CCCC2c2noc(C)n2)c1C (configuration not stated),-16.92
23,CC(CC(=O)NS(C)(=O)=O)C1CCCCC1 (configuration not stated),-16.66
24,CC(C)(C)c1csc(CCNC(=O)C(c2ccccc2)n2cnnn2)n1 (configuration not stated),11.39
25,COCCNC(=O)[C@H]1C[C@@H]2CCN(c3ccncn3)C[C@H]2O1.O=C(O)C(F)(F)F,26.18
26,CC(C)(C#N)C(=O)Nc1nccn1Cc1ccc(Br)cc1,15.16

row,Structure (SMILES),Percent Effect [%]
1,CCN1CCCN(S(=O)(=O)c2cnc3onc(C)c3c2)CC1,44.95
2,COc1ccc2[nH]cc(-c3ccnc(NC4CCCC4)n3)c2c1,104.1
3,Cn1ncc2ccc(C3CCCN(Cc4cccs4)C3)nc21 (configuration not stated),-1.871
4,O=C(c1cnco1)N1CCC(Cc2cccc3ncccc23)CC1,-21.16
5,CN(C(=O)C1(C#N)CCCCC1)c1nccs1,17.67
6,N#Cc1ccc(S(=O)(=O)Nc2ccccc2C#N)cn1,63.63
7,COc1cccc(Nc2nc(-c3ccncc3)nc3c2CNCC3)c1.Cl,-3.556
8,COCc1ccc(CNC(=O)C2=NN(c3ccccc3)C(=O)CN2)cc1,-8.016
9,CCCn1cc(C(=O)N2CCCC2(C)c2nc(C)cc(N)n2)cn1 (configuration not stated),-4.951
10,O=C(c1nnn(-c2ccc(C(F)(F)F)cc2)n1)N1CC(O)C1,30.38
11,Cn1ncc2c(NCCOc3ccc(F)cc3)nc(C3CCCC3)nc21,105.9
12,COCC1CN(Cc2ccccn2)Cc2cn(C)nc21.O=C(O)C(F)(F)F.O=C(O)C(F)(F)F.O=C(O)C(F)(F)F (configuration not stated),31.55
13,COCCc1noc(C2CCN(C(=O)Nc3cccs3)CC2)n1,17.42
14,CCc1nn(-c2cc(Oc3cccc(C)c3)nc(C)n2)c(N)c1C#N,11.01
15,COCc1ncn(Cc2nc(-c3ccc(OC)cc3F)oc2C)n1,-34.66
16,Cc1cc(C)c(C(=O)N(C)CCN(C)C(=O)OC(C)(C)C)[nH]1,68.36
17,Cc1c(C(=O)N2CCN(C)CC2)n(C)c2ccc(Cl)cc12,29.74
18,O=C(CN1CCc2cncnc2C1)Nc1ccc(Cl)cn1,-14.12
19,COc1ccccc1-c1cc(NC(=O)COCC2CC2)[nH]n1,43.6
20,CCCc1cncnc1N1CCC(NCc2ccc(O)cc2)CC1,28.01
21,COC(=O)Cn1c(=O)nc2n1C(=O)N(c1cccc(C)c1)C2,2.841
22,Cc1nc(C)n(CC2CCCN2Cc2cccc3c2OCCO3)n1 (configuration not stated),-6.241
23,CCNc1cc2c(nn1)CCN(C(=O)C1Cc3ccccc3S1)C2 (configuration not stated),12.56
24,Cc1ccc(Oc2cc(CN)ccn2)cc1C.Cl,-26.7
25,COc1ccc(S(=O)(=O)N2CCCC3(CCCN3S(C)(=O)=O)C2)cc1 (configuration not stated),103.2
26,Cc1cccc(CN2CCC(Cc3ccccc3F)CC2)n1,56.1

row,Structure (SMILES),Percent Effect [%]
1,COc1cc(C(=O)NS(=O)(=O)c2cccc(C#N)c2)ccc1C,15.37
2,Cc1cc(C(=O)N2CCc3c(CN(C)C(C)C)n[nH]c3C2)[nH]n1,21.29
3,CN1C(=O)C2(CCN(CC3CC3)CC2)c2ccccc21.O=C(O)C(F)(F)F,-19.06
4,CC(C)(C)c1n[nH]cc1CNCC1CCN(C2CC2)C1.Cl (configuration not stated),94.59
5,Cc1cc(NC(=O)C2CCN(c3nnc(C)c(C)c3C#N)CC2)no1,-12.4
6,Cc1ccc(Cl)cc1N1CCN(CC(=O)NCc2ccco2)CC1,15.76
7,CN(C)C(=O)N1C[C@@H]2CC[C@H](C1)N(Cc1nnc(-c3ccco3)o1)C2,-11.16
8,COc1cccc(CC2CCCN2Cc2nccn2C)c1 (configuration not stated),13.47
9,CC(=O)Nc1cccc(OCCNC(=O)N(C)Cc2ccco2)c1,2.051
10,COCC(=O)NCc1ccc(-c2ccccc2C(=O)O)cn1,56.05
11,CCCNC(=O)NC(=O)CNC(C)(C)c1ccc2c(c1)OCO2,0.4574
12,COC(=O)c1cc(OCC2CCC2)cc(C(=O)N[C@H]2CCCC[C@@H]2O)c1,13.96
13,Cc1ccc(CN2CCN(CC(=O)Nc3ccc4nsnc4c3)CC2)o1,54.44
14,O=C(O)C(F)(F)F.O=C(c1ccccc1F)N1CCC2(CC1)CC(Oc1ccccn1)CO2 (configuration not stated),20.39
15,COc1cccc(-c2cc(C(=O)N3N=C(C)CC3(O)C(F)(F)F)[nH]n2)c1 (configuration not stated),58.69
16,CCc1nnc(CS(=O)(=O)c2ccc(C)c(C)c2)n1C,-14.67
17,c1ccc(N(CCn2cncn2)CC2CC2)cc1,-28.11
18,O=C(Nc1cnn(Cc2ccc(Cl)cc2)c1)N[C@@H]1C=C[C@H](CO)C1,24.39
19,CNC(=O)c1cn2cc(-c3ccccc3Cl)n(CC3CC3)c(=O)c2n1,16.32
20,CSc1[nH]c(=O)c(C(=O)N2CCCC2c2cccs2)cc1C#N (configuration not stated),17.36
21,O=c1[nH]c2nc(N3CCSCC3)ncc2c(=O)n1-c1cccc(F)c1,12.37
22,Cc1cc(N2CCCC(c3[nH]ncc3Cc3ccccc3)C2)nc(N)n1 (configuration not stated),13.81
23,N#Cc1ncn(CCC(=O)Nc2cccc(Cl)c2)n1,68.3
24,COc1ccccc1C(=O)N1CCOC2(CCCN(C(C)=O)C2)C1 (configuration not stated),23.26
25,Cn1cccc1C(O)CNC(=O)c1ccc2nsnc2c1 (configuration not stated),20.08
26,Fc1ccccc1-c1nccnc1C1CCCNC1 (configuration not stated),6.685

row,Structure (SMILES),Percent Effect [%]
1,Cc1cc2nc(C(C)C)cc(N3CCC(N(C)C)C3)n2n1 (configuration not stated),32.15
2,Cc1ccc2c(c1)[C@@H](CC(=O)N(C)C)CCO2,3.607
3,COc1ccc(CNCC2CCN(c3ccccc3OC)C2)cc1O (configuration not stated),59.98
4,COc1ccc(NC(=O)CNc2ccc(Br)cc2F)cc1,107.2
5,Cc1nn(C)cc1NC(=O)CC1CCN(CCc2ccccc2)CC1,6.464
6,Cc1ccc(S(=O)(=O)Nc2c(C)nc(N3CCCC3)nc2C)cc1,52.33
7,N[C@H]1CC[C@@H](n2cc(C(=O)N[C@H]3CCCc4ccccc43)nn2)CC1,52.81
8,CCN(CC1CCCO1)C(=O)Nc1cccc(N2CCOCC2)c1 (configuration not stated),5.45
9,CCCn1nnc(NCc2ccc(-c3ccc(Br)cc3)o2)n1,31.95
10,COCC(=O)N1C[C@@H]2OCCN(Cc3c(C)noc3C)[C@@H]2C1,-0.2298
11,Cc1c(S(=O)(=O)NCC(C)C)cnn1C,-2.001
12,CN(C)c1nccc(NCc2cc(-c3ccco3)n[nH]2)n1,37.45
13,Cc1cnn(Cc2ccc(NC(=O)N[C@@H]3C=C[C@H](CO)C3)cc2)c1,20.48
14,CCc1cc(N(C)CCC(O)c2ccccc2)n2nccc2n1 (configuration not stated),-53.72
15,O=C(NCCC1COc2ccccc2O1)c1ccc(N2CC(O)C2)nc1 (configuration not stated),-14.99
16,Cc1ncsc1-c1cc(C(=O)NCCO)ccn1,0.2276
17,COCCN1CCCC(c2ncc(C(=O)N3CCOCC3)c(C)n2)C1 (configuration not stated),-5.414
18,c1cc(C2CCN(c3cnccn3)CC2)ncn1,5.379
19,CNc1ncc(CN(C)C(=O)c2c[nH]nc2-c2cccc(F)c2)cn1,11.75
20,Cc1cc(-c2cnc(NC3CC3)nc2-c2ccoc2C)on1,6.588
21,CCCOc1cccc(C(=O)N2CCCC(n3cncn3)C2)c1 (configuration not stated),2.869
22,O=C(NCCS(=O)(=O)N1CCN(c2ncccn2)CC1)C1CC1,-28.73
23,O=C(NC1CCCN(CCc2ccccc2)C1)c1ccccn1 (configuration not stated),35.43
24,Cc1ccc(CN(CCCN(C)C)Cc2cnc(N(C)C)nc2)o1.O=C(O)CC(O)(CC(=O)O)C(=O)O,-2.664

# Source: ChEMBL document CHEMBL3988442, “University of Dundee, Small-Polar-MMV Screening Library” (2021)
